Reference: PubChem BioAssay (EPA / NIEHS)
Calls of active or inactive are those of the source. How the source made its calls: active means hit-call score of the fitted dose curve at least 0.9, where 1 is the maximum; inactive means score below 0.9.

molecular target: Transcription factor E2F1 (Homo sapiens) (UniProt Q01094); assay: ATG_E2F_CIS: Attagene CIS-FACTORIAL HepG2 Assay for human E2F Transcription Factor 1 (AID 2282935); conditions: HepG2 Attagene cis-reporter, E2F reporter RNA transcripts; actives raise or lower the signal
Sequence (Q01094 whole entry, looked up): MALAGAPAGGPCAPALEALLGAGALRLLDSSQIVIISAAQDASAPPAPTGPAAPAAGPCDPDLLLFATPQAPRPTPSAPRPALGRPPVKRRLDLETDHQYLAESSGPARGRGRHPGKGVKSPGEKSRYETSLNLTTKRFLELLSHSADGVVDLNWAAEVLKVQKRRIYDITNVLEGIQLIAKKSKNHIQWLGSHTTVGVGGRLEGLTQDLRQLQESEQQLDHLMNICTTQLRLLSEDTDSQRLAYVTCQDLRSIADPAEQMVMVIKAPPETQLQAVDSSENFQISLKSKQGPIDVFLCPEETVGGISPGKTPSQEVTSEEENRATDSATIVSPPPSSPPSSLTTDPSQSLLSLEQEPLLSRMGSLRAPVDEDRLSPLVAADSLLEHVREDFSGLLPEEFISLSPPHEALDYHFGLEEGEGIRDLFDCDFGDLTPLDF
Method: ATG_CIS is a cell-based, multiplexed-readout assay that uses HepG2, a human liver cell line, with measurements taken at 24 hours after chemical dosing in a 24-well plate.ATG_E2F_CIS is one of 52 assay component(s) measured or calculated from the ATG_CIS assay. It is designed to make measurements of mRNA induction, a form of inducible reporter, as detected with fluorescence intensity signals by Reverse transcription polymerase chain reaction (RT-PCR) and Capillary electrophoresis technology.Data from the assay component ATG_E2F_CIS was analyzed into 1 assay endpoint. This assay endpoint, ATG_E2F_CIS, was analyzed with bidirectional fitting relative to DMSO as the negative control and baseline of activity. Using a type of inducible reporter, measures of mRNA for gain or loss-of-signal activity can be used to understand the reporter gene at the transcription factor-level as they relate to the gene E2F1. Furthermore, this assay endpoint can be referred to as a primary readout, because this assay has produced multiple assay endpoints where this one serves a reporter gene function. To generalize the intended target to other relatable targets, this assay endpoint is annotated to the dna binding intended target family, where the subfamily is E2F transcription factor.
Human liver HepG2 cells are transiently transfected with multiple reporter transcription units (MRTUs) in 6-well plates using FuGene 6 reagent (Roche; 3 ml FuGene/1 mg DNA). The MRTU constructs are regulated by a cis-regulating element (promoter). […] A major difference between the CIS and TRANS system is that in CIS activities of endogenous TFs are measured, whereas the TRANS assay evaluates changes in activities of exogenous, chimeric NR-Gal4 proteins. […] At the end of 24 hour incubation, total RNA was isolated using TriZol reagent (Invitrogen). The isolated RNA is then reverse-transcribed using oligo(dT) primer and Mo-MLV reverse transcriptase (Invitrogen) with DNAse I (Ambion) treatment for 30 min. The one-tenth of the produced cDNA was amplified by PCR using Taq DNA polymerase (Invitrogen) and two reporter sequence-specific primers. The PCR products were fluorescently labeled by primer extension with 6-arboxyfluorescein (6-FAM) 5'-labeled reporter sequence-specific primer (2 min at 95 C, 20 s at 68 C and 10 min at 72 C) and these products were digested with 5U of HpaI (New England Biolabs) for 2h at 37 C. The fragments were purified using Qiaquick PCR columns (Qiagen), analyzed on an ABI 3130xL genetic analyzer (Applied Biosystems) with peak positions identified by using a set of X-rhodamine (ROX)-labeled MapMarker1000 molecular weight standards (BioVentures). The raw capillary electrophoresis data was processed using Attagraph software (Attagene).

SMILES	outcome	AC50
ClCCCCCCCl	inactive	
Nc1ccccc1C(=O)Oc1ccc2ccccc2c1	inactive	
CCCCCCCCCCCC#N	inactive	
O=P(O)(Oc1ccccc1)Oc1ccccc1	inactive	
O=C(O)c1cc[c]([Hg][Cl])cc1	inactive	
O=CNC(N1CCN(C(NC=O)C(Cl)(Cl)Cl)CC1)C(Cl)(Cl)Cl (stereo not given)	inactive	
CCCOC(=O)c1ccccc1C(=O)OCCC	inactive	
CCOP(O)OCC	inactive	
O=C=Nc1ccccc1	inactive	
CCOP(=O)(OCC)OCC	inactive	
CC1(C)[C@H](C(=O)O[C@H](C#N)c2cccc(Oc3ccccc3)c2)[C@@H]1C=C(Br)Br	inactive	
C[N+](C)(C)CC(=O)O	inactive	
CC=Cc1ccc2c(c1)OCO2	inactive	
CCNCC	inactive	
COC(C)(C)CCC[C@H](C)C/C=C/C(C)=C/C(=O)OC(C)C	inactive	
CCCCCCCCCCCCCCCC[N+](C)(C)C		24.2 µM (active)
O=C(CCl)c1ccccc1	inactive	
O=C(CCN1CC1)OCC(CO)(COC(=O)CCN1CC1)COC(=O)CCN1CC1	inactive	
CCCCOC(=O)CCC(=O)OCCCC	inactive	
C=CC(=O)OC	inactive	

SMILES	outcome	AC50
C=CCO	inactive	
CC1(C)C(=O)NC(=O)NC1=O	inactive	
CC(C)(C)C(O)C(Oc1ccc(-c2ccccc2)cc1)n1cncn1 (stereo not given)	inactive	
CC(C)CCCCCCCOP(=O)(Oc1ccccc1)Oc1ccccc1	inactive	
Oc1ccc(C2(c3ccc(O)cc3)c3ccccc3-c3ccccc32)cc1		19.8 µM (active)
Cc1ccc(OP(=O)(Oc2ccc(C)cc2)Oc2ccc(C)cc2)cc1 (tested in a mixture with another compound)	inactive	
C=CC(=O)OCC(CC)CCCC (stereo not given)	inactive	
O=c1[nH]c(Cl)c(Cl)cc1Cl	inactive	
CCC[N+](=O)[O-]	inactive	
S=c1[nH]c2ccccc2[nH]1	inactive	
C=CC(=O)OCCCCOC(=O)C=C	inactive	
CC1(C)CC(=O)CC(C)(C)N1[O]	inactive	
C=C(Cl)CCl	inactive	
O=[N+]([O-])O	inactive	
C[C@]12CCC(=O)C(O)=C1CC[C@@H]1[C@@H]2CC[C@]2(C)C(=O)CC[C@@H]12	inactive	
CN(C)CCC#N	inactive	
O=C1C=CC(=O)C=C1	inactive	
CSc1nc(N=[N+]=[N-])nc(NC(C)C)n1	inactive	
C=C(Cl)Cl	inactive	
Nc1ccccc1C(=O)OCCc1ccccc1	inactive	
